The nature of assay [1]: NCI Yeast Anticancer Drug Screen. Data for the rad50 strain (AID 155).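 Note: 0% = growth of vehicle-only cultures of the same strain.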 To be noted: S. cerevisiae rad50 strain growth inhibition, active compounds read high. The essentials:
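Yeast carrying a defined DNA repair defect were exposed to test compounds, and growth was compared with vehicle-treated controls to give percent inhibition.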

Assay [2] can be described thus: NCI Yeast Anticancer Drug Screen. Data for the mec2-1 strain (AID 157). To be noted: S. cerevisiae mec2-1 strain, active compounds read high. In a few lines: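 Compounds were applied to mec2-1 yeast cells. Their growth was then compared with that of vehicle-treated cultures to give growth inhibition.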
Assay [3] in a line: NCI Yeast Anticancer Drug Screen. Data for the sgs1 mgt1 strain (AID 161).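 Note: 0% = growth of cultures given vehicle only.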 To be noted: S. cerevisiae sgs1 mgt1 strain, active compounds read high. In a few lines: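 Growth of a repair-deficient yeast mutant was monitored after compound treatment and expressed as inhibition relative to vehicle-treated cultures.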
Assay [4] can be described thus: NCI Yeast Anticancer Drug Screen. Data for the cln2 rad14 strain (AID 165).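 Note: 0% = growth equal to vehicle treated cultures.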 To be noted: S. cerevisiae cln2 rad14 strain, active compounds read high. The essentials: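 Strain: cln2 rad14 yeast, altered in cell cycle control and DNA damage repair. Read-out: growth inhibition vs vehicle.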
The nature of assay [5]: NCI Yeast Anticancer Drug Screen. Data for the bub3 strain (AID 167). To be noted: S. cerevisiae bub3 mutant strain, active compounds read high. In a few lines: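 Compounds were applied to a genetically altered yeast strain carrying a cell-cycle control defect. Growth inhibition was scored against vehicle-treated controls.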
The nature of assay [6]: NCI Yeast Anticancer Drug Screen. Data for the mlh1 rad18 strain (AID 175). To be noted: S. cerevisiae mlh1 rad18 strain growth inhibition, active compounds read high. The essentials:
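A repair-deficient yeast strain is exposed to test compound, and growth is scored relative to vehicle-treated controls.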

[7] abbreviates: at 5.0 µM (retest, dose inferred, filed as 0.5).
[8] abbreviates: at 50.0 µM (retest, dose inferred, filed as 5.0).

This is part of a sample that, as a whole, favours compounds with a hit. Of some 79,000 tested, about 15% had one in any assay. A number with no mark means an inactive call. The source made the active and inactive calls. Cut-off read from the data, not from the text of the source: active = growth inhibition above about 70%; inactive = the rest.

Turning to `O=C(Nc1ncnc2c1ncn2C1CC(O)C(CO)O1)c1ccccc1` (configuration not stated), the growth inhibition was 1% in assay [1] (setting [7]); 1% in assay [1] (setting [8]); -2.25% in assay [1] (at 50.0 µM); -2% in assay [2] (setting [7]); 0% in assay [2] (setting [8]); -11.3% in assay [2] (at 50.0 µM). The growth inhibition was -1% in assay [3] (setting [7]); 1% in assay [3] (setting [8]); -0.05% in assay [3] (at 50.0 µM); -6% in assay [4] (setting [7]); -2% in assay [4] (setting [8]); -23.9% in assay [4] (at 50.0 µM). Also, the growth inhibition in assay [5] (setting [7]) was -2%; in assay [5] (setting [8]), -1%; in assay [5] (at 50.0 µM) it was 54.1%; in assay [6] (setting [7]), -4%; in assay [6] (setting [8]) it was 4%; in assay [6] (at 50.0 µM) it was -17.8%.
On to `FC(F)(F)c1ccccc1NC(=S)SCc1ccc2c(c1)OCO2`, for which the growth inhibition was 7% in assay [1] (setting [7]); 95% (active) in assay [1] (setting [8]); 98.8% (active) in assay [1] (at 50.0 µM); 8% in assay [2] (setting [7]); 98% (active) in assay [2] (setting [8]); 99% (active) in assay [2] (at 50.0 µM). The growth inhibition was 1% in assay [3] (setting [7]); 97% (active) in assay [3] (setting [8]); 99% (active) in assay [3] (at 50.0 µM); 2% in assay [4] (setting [7]); 96% (active) in assay [4] (setting [8]); 98% (active) in assay [4] (at 50.0 µM). Further, the growth inhibition in assay [5] (setting [7]) was 3%; in assay [5] (setting [8]) it was 95% (active); in assay [5] (at 50.0 µM) it was 98.3% (active); in assay [6] (setting [7]), 1%; in assay [6] (setting [8]), 96% (active); in assay [6] (at 50.0 µM), 99% (active).
On to `O=C1OC2(CCCCC2)OC(=O)C1=Cc1ccc([N+](=O)[O-])s1`, for which the growth inhibition is 9% in assay [1] (setting [7]); 99% (active) in assay [1] (setting [8]); 56.1% in assay [1] (at 50.0 µM); 6% in assay [2] (setting [7]); 100% (active) in assay [2] (setting [8]); 27.4% in assay [2] (at 50.0 µM). Also, the growth inhibition is 9% in assay [3] (setting [7]); 99% (active) in assay [3] (setting [8]); 99.8% (active) in assay [3] (at 50.0 µM); 4% in assay [4] (setting [7]); 61% in assay [4] (setting [8]); 10% in assay [4] (at 50.0 µM). The growth inhibition in assay [5] (setting [7]) is 0%; in assay [5] (setting [8]), 99% (active); in assay [5] (at 50.0 µM) it was 22.6%; in assay [6] (setting [7]), 14%; in assay [6] (setting [8]), 99% (active); in assay [6] (at 50.0 µM), 30.7%.
Turning to `Cc1cc(NC(=S)SCc2ccc(Cl)cc2)ccc1Br`, the growth inhibition in assay [1] (setting [7]) is 35%; in assay [1] (setting [8]) it was 98% (active); in assay [1] (at 50.0 µM) it was 91.3% (active); in assay [2] (setting [7]), 26%; in assay [2] (setting [8]), 99% (active); in assay [2] (at 50.0 µM) it was 92.7% (active). In addition, the growth inhibition was 47% in assay [3] (setting [7]); 99% (active) in assay [3] (setting [8]); 91.3% (active) in assay [3] (at 50.0 µM); 37% in assay [4] (setting [7]); 99% (active) in assay [4] (setting [8]); 88.8% (active) in assay [4] (at 50.0 µM). For the same compound, the growth inhibition was 55% in assay [5] (setting [7]); 100% (active) in assay [5] (setting [8]); 91.2% (active) in assay [5] (at 50.0 µM); 25% in assay [6] (setting [7]); 99% (active) in assay [6] (setting [8]); 91.2% (active) in assay [6] (at 50.0 µM).
`CCCCCCCCCCCCCCCCCCOS(=O)(=O)O` (tested in a mixture with another compound): the growth inhibition was 1% in assay [1] (setting [7]); 63% in assay [1] (setting [8]); 56.4% in assay [1] (at 50.0 µM); -35% in assay [2] (setting [7]); 76% (active) in assay [2] (setting [8]); 56.6% in assay [2] (at 50.0 µM). Besides, the growth inhibition in assay [3] (setting [7]) was -12%; in assay [3] (setting [8]), 60%; in assay [3] (at 50.0 µM), 68.7%; in assay [4] (setting [7]) it was -30%; in assay [4] (setting [8]) it was 49%; in assay [4] (at 50.0 µM) it was 42.5%. The growth inhibition in assay [5] (setting [7]) is -31%; in assay [5] (setting [8]), 77% (active); in assay [5] (at 50.0 µM), 67.5%; in assay [6] (setting [7]), -27%; in assay [6] (setting [8]), 80% (active); in assay [6] (at 50.0 µM), 57.5%.
As for `O=C1/C(=C\c2ccccc2)CCC/C1=C\O`, the growth inhibition in assay [1] (setting [7]) is -139%; in assay [1] (setting [8]) it was -89%; in assay [1] (at 50.0 µM) it was 39.9%; in assay [2] (setting [7]), -46%; in assay [2] (setting [8]) it was -40%; in assay [2] (at 50.0 µM), 46.5%. The growth inhibition was -50% in assay [3] (setting [7]); -44% in assay [3] (setting [8]); 6.4% in assay [3] (at 50.0 µM); -56% in assay [4] (setting [7]); -56% in assay [4] (setting [8]); 33.9% in assay [4] (at 50.0 µM). The growth inhibition was -64% in assay [5] (setting [7]); -68% in assay [5] (setting [8]); 20% in assay [5] (at 50.0 µM); -112% in assay [6] (setting [7]); -92% in assay [6] (setting [8]); 58.2% in assay [6] (at 50.0 µM).
Take `O=C1C(N=Nc2ccccc2)=C(O)C2C3C=CC(C3)C12` (configuration not stated): the growth inhibition in assay [1] (setting [7]) is 2%; in assay [1] (setting [8]) it was 98% (active); in assay [1] (at 50.0 µM), 98.8% (active); in assay [2] (setting [7]), 0%; in assay [2] (setting [8]), 98% (active); in assay [2] (at 50.0 µM), 98.5% (active). The growth inhibition is 2% in assay [3] (setting [7]); 95% (active) in assay [3] (setting [8]); 95% (active) in assay [3] (at 50.0 µM); 1% in assay [4] (setting [7]); 98% (active) in assay [4] (setting [8]); 99.3% (active) in assay [4] (at 50.0 µM). Moreover, the growth inhibition in assay [5] (setting [7]) was 1%; in assay [5] (setting [8]), 98% (active); in assay [5] (at 50.0 µM) it was 98.2% (active); in assay [6] (setting [7]), 17%; in assay [6] (setting [8]), 98% (active); in assay [6] (at 50.0 µM), 98.8% (active).
With `Nc1nc(-c2ccccc2)cc(-c2ccccc2O)n1`, the growth inhibition was 7% in assay [1] (setting [7]); -1% in assay [1] (setting [8]); 40.8% in assay [1] (at 50.0 µM); 0% in assay [2] (setting [7]); 15% in assay [2] (setting [8]); 20.5% in assay [2] (at 50.0 µM). In addition, the growth inhibition in assay [3] (setting [7]) is 12%; in assay [3] (setting [8]) it was 19%; in assay [3] (at 50.0 µM) it was 62.6%; in assay [4] (setting [7]), 13%; in assay [4] (setting [8]) it was 9%; in assay [4] (at 50.0 µM), 69.2%. For the same compound, the growth inhibition was 9% in assay [5] (setting [7]); 23% in assay [5] (setting [8]); 26.1% in assay [5] (at 50.0 µM); 8% in assay [6] (setting [7]); 11% in assay [6] (setting [8]); 67.7% in assay [6] (at 50.0 µM).
For `COc1ccc2nc(-c3ccc(Cl)cc3)[nH]c2c1`, the growth inhibition in assay [1] (setting [7]) is 1%; in assay [1] (setting [8]), 88% (active); in assay [1] (at 50.0 µM), 72.7% (active); in assay [2] (setting [7]) it was -5%; in assay [2] (setting [8]) it was 91% (active); in assay [2] (at 50.0 µM), 74.9% (active). The growth inhibition in assay [3] (setting [7]) is -3%; in assay [3] (setting [8]), 90% (active); in assay [3] (at 50.0 µM), 80.5% (active); in assay [4] (setting [7]) it was -8%; in assay [4] (setting [8]), 47%; in assay [4] (at 50.0 µM), -4%. Besides, the growth inhibition is 3% in assay [5] (setting [7]); 90% (active) in assay [5] (setting [8]); 94.2% (active) in assay [5] (at 50.0 µM); -4% in assay [6] (setting [7]); 78% (active) in assay [6] (setting [8]); 60.3% in assay [6] (at 50.0 µM).

The record behind these values is PubChem BioAssay (NCI).
